This is part of a sample that, as a whole, favours compounds with a hit. Of some 83,000 tested, about 20% had one in any assay.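 Percent growth is the endpoint: 0 to 100 indicates growth inhibition (40 means 60% inhibition), 0 means no net growth, and negative values indicate cell death.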 A number with no mark means an inactive call. Activity calls are given as the source filed them. Rule for the calls: active = growth percent below 10; inactive = the rest.

We go through twelve compounds from PubChem BioAssay (NCI).

Some test systems named below: NCI-H23 lung; NCI-H522 lung; COLO 205 colon; A498 renal; MOLT-4 leukemia; SR leukemia; HCT-116 colon; KM12 colon; HOP-92 NSCLC; PC-3 prostate; LOX IMVI melanoma; RPMI-8226 leukemia; T-47D breast; SW-620 colon; HCC-2998 colon; NCI-H322M lung; MDA-MB-435 melanoma; MDA-MB-231 breast; IGROV1 ovarian; HS 578T breast.
Holding throughout (assay): NCI-60 one-dose screen, 48 h (100 = growth as untreated, 0 = no growth, -100 = all killed)
Holding throughout (conditions): 10 µM

Turning to `O=C(/C=C/c1ccccc1Cl)c1nc2ccccc2n1Cc1ccc(F)cc1`, the growth in the assay on NCI-H23 lung was -78.2% (active); in the assay on NCI-H522 lung, -81.2% (active); in the assay on COLO 205 colon, -83.5% (active); with A498 renal, 62.5%; in the assay with MOLT-4 leukemia, -16.2% (active); with SR leukemia, -27.9% (active). Moreover, the growth in the assay on HCT-116 colon is -96.3% (active); in the assay on KM12 colon, -60.5% (active).

With `COC(=O)C[C@](O)(CCC(C)C)C(=O)O[C@@H]1C(OC)=C[C@]23CCCN2CCc2cc4c(cc2[C@H]13)OCO4`, the growth in the assay on NCI-H23 lung is -68% (active); with HOP-92 NSCLC it was -19.4% (active); in the assay on NCI-H522 lung, -80.7% (active); with PC-3 prostate it was -19% (active); in the assay on LOX IMVI melanoma, -82.6% (active); in the assay with A498 renal, -46.5% (active). Besides, the growth in the assay with MOLT-4 leukemia is -7.96% (active); in the assay with RPMI-8226 leukemia it was -30.2% (active); in the assay on T-47D breast, -24% (active); with SW-620 colon, -7.29% (active); with HCC-2998 colon it was -89.9% (active).

As to `C=CC[Se]C(=O)c1cncc(C(=O)[Se]CC=C)c1`, the growth in the assay with NCI-H23 lung is -74.7% (active); with NCI-H322M lung, -46.2% (active); in the assay on NCI-H522 lung, -89.5% (active); with COLO 205 colon, -47.3% (active); in the assay on PC-3 prostate, -65.8% (active); in the assay with A498 renal it was 29.9%. For the same compound, the growth was -22.9% (active) in the assay on MOLT-4 leukemia, -13.3% (active) in the assay on SR leukemia, -42.2% (active) in the assay on T-47D breast and -62.9% (active) with MDA-MB-435 melanoma.

Regarding `COCCOCCOCCOc1ccc(-n2cc(CCCN(CCNc3ccnc4cc(Cl)ccc34)C(=O)CCC(=O)O[C@@H]3O[C@@H]4OC5(C)CC[C@H]6[C@H](C)CC[C@@H]([C@H]3C)[C@@]46OO5)nn2)cc1`, the growth in the assay on NCI-H23 lung was 47.9%; in the assay with NCI-H522 lung, 1.23% (active); in the assay with COLO 205 colon, 11.8%; in the assay with MDA-MB-231 breast, 73.5%; with LOX IMVI melanoma it was 1.51% (active); with MOLT-4 leukemia, 7.21% (active). Also, the growth in the assay on SR leukemia is -5.07% (active); with IGROV1 ovarian, 44.8%; with MDA-MB-435 melanoma, 24.8%; in the assay with SW-620 colon, 30%; in the assay with HCT-116 colon, 15.5%; with HCC-2998 colon it was 67.2%. For the same compound, the growth in the assay with KM12 colon is 28.6%.

For `Cc1c2oc3c(C)ccc(C(=O)N[C@@H]4C(=O)N[C@H](C(C)C)C(=O)N5CCC[C@H]5C(=O)N(C)CC(=O)N(C)[C@@H](C(C)C)C(=O)OC4C)c3nc-2c(C(=O)N[C@@H]2C(=O)N[C@H](C(C)C)C(=O)N3CC(=O)C[C@H]3C(=O)N(C)CC(=O)N(C)[C@@H](C(C)C)C(=O)OC2C)c(N)c1=O` (some centres undefined), the growth in the assay with NCI-H23 lung was -38.9% (active); with NCI-H322M lung, 4.93% (active); in the assay on HOP-92 NSCLC, -17.7% (active); in the assay on COLO 205 colon it was -71% (active); in the assay with MDA-MB-231 breast, 1.92% (active); in the assay on LOX IMVI melanoma, -0.489% (active). The growth in the assay with RPMI-8226 leukemia was -13.1% (active); in the assay with T-47D breast, -5% (active); in the assay on MDA-MB-435 melanoma, -66.1% (active); with SW-620 colon it was 6.93% (active); in the assay with HCT-116 colon, 22.3%; in the assay with HCC-2998 colon it was -20% (active).

Consider `O=C(/C=C/c1ccc(F)cc1)c1nc2ccccc2n1Cc1ccc(F)cc1`, for which the growth in the assay with NCI-H23 lung was 14.6%; in the assay with NCI-H322M lung it was 40.5%; with HOP-92 NSCLC, 22.9%; with NCI-H522 lung, 44.1%; in the assay on COLO 205 colon, -32% (active); in the assay with MOLT-4 leukemia it was 1.05% (active). Moreover, the growth was 1.79% (active) in the assay with SR leukemia, -56.9% (active) in the assay on HCT-116 colon, -78.9% (active) with HCC-2998 colon and -4.81% (active) in the assay with KM12 colon.

Consider `C#CCCCN(CCNc1ccnc2cc(Cl)ccc12)C(=O)CCC(=O)O[C@@H]1O[C@@H]2OC3(C)CC[C@H]4[C@H](C)CC[C@@H]([C@H]1C)[C@@]24OO3`, for which the growth in the assay with NCI-H23 lung was 35.7%; with MDA-MB-231 breast, 64.2%; with LOX IMVI melanoma it was -40.9% (active); with A498 renal, 96%; in the assay on MOLT-4 leukemia, -4.65% (active); with SR leukemia, -21.9% (active). The growth in the assay with IGROV1 ovarian was 41.1%; in the assay with MDA-MB-435 melanoma, 21.2%; in the assay on SW-620 colon, 33.2%; with KM12 colon, 27.7%.

Consider `CCOP(=O)(OCC)C(NC(C)=O)C(=O)SCCN` (centres undefined), for which the growth is 101% in the assay with NCI-H23 lung; 102% with NCI-H322M lung; 99.2% in the assay with MDA-MB-231 breast; 92.1% with LOX IMVI melanoma; 105% with MOLT-4 leukemia; 98.4% in the assay with SR leukemia. Further, the growth with RPMI-8226 leukemia is 109%; in the assay with IGROV1 ovarian it was 110%; in the assay on HS 578T breast, 100%; in the assay with T-47D breast it was 99.6%; in the assay on MDA-MB-435 melanoma, 111%; with SW-620 colon it was 112%. Also, the growth with HCT-116 colon is 111%; in the assay with KM12 colon, 112%.

As to `CC1=C(COCCOC(=O)c2ccc(S(=O)(=O)F)cc2)C2=C(C)C3(CC3)[C@@](C)(O)C(=O)C2=C1`, the growth in the assay with NCI-H23 lung was -85.6% (active); in the assay with HOP-92 NSCLC it was -29.7% (active); in the assay with MDA-MB-231 breast it was -27.2% (active); in the assay on PC-3 prostate, 8.96% (active); with LOX IMVI melanoma it was -62.7% (active); in the assay on MOLT-4 leukemia it was 36%. The growth in the assay on RPMI-8226 leukemia was 76.4%; in the assay on T-47D breast it was -13.2% (active); in the assay on MDA-MB-435 melanoma it was 3.24% (active); in the assay with SW-620 colon it was 62.3%; with HCC-2998 colon, -83.5% (active).

Take `COP(=O)(CC(F)(F)C(F)(F)F)OC`: the growth with NCI-H23 lung was 41.8%; in the assay with NCI-H322M lung, 109%; in the assay with NCI-H522 lung it was -71.5% (active); with MDA-MB-231 breast, 65.1%; with LOX IMVI melanoma it was -63.5% (active); in the assay on MOLT-4 leukemia, 5.72% (active). Further, the growth is 5.42% (active) in the assay on SR leukemia; 12.3% in the assay with RPMI-8226 leukemia; 50.2% in the assay with IGROV1 ovarian; -15.9% (active) in the assay on SW-620 colon; -60.6% (active) in the assay with HCT-116 colon; 91% with HCC-2998 colon.

For the compound `CC(C)C[C@H](NC(=O)CNC(=O)C[C@H]1O[C@@H]2OC3(C)CC[C@H]4[C@H](C)CC[C@@H]([C@H]1C)[C@@]24OO3)B(O)O`, the growth in the assay on NCI-H23 lung is -2.35% (active); in the assay on COLO 205 colon, 17.8%; in the assay on MDA-MB-231 breast it was -68% (active); in the assay with PC-3 prostate, 4.1% (active); in the assay on LOX IMVI melanoma it was -86.4% (active); in the assay with A498 renal, 43.1%. In addition, the growth with MOLT-4 leukemia was 1.81% (active); with SR leukemia, 28.7%; with RPMI-8226 leukemia, -14.5% (active); with IGROV1 ovarian, 2.58% (active); in the assay with T-47D breast, -32.8% (active); with MDA-MB-435 melanoma, -61.2% (active). The growth in the assay with SW-620 colon is 1.51% (active); in the assay with HCC-2998 colon, -95.1% (active); with KM12 colon, -15.4% (active).

On to `O=C(/C=C/c1ccccc1)c1nc2ccccc2n1Cc1ccc(F)cc1`, for which the growth is -45.9% (active) in the assay on NCI-H23 lung; -43.4% (active) in the assay with COLO 205 colon; -33.5% (active) in the assay with PC-3 prostate; -4.66% (active) with MOLT-4 leukemia; -16.4% (active) in the assay on SR leukemia; -38% (active) in the assay on RPMI-8226 leukemia. The values for the growth with IGROV1 ovarian and in the assay with KM12 colon were -32.9% (active) and -41.3% (active), respectively.
